Key:
ADCK5 = conditions: read-out: apparent Kd; compound concentrations:100 nM and 1000 nM (sheet 'Lestaurtinib' of Supplementary Table 1),run:Lestaurtinib_02443_R1,Plate:MR009; n = 1
BCR = conditions: read-out: apparent Kd; compound concentrations:100 nM and 1000 nM (sheet 'Lestaurtinib' of Supplementary Table 1),run:Lestaurtinib_02487_R1,Plate:MR012; n = 1
BMPR1B = conditions: read-out: apparent Kd; compound concentrations:100 nM and 1000 nM (sheet 'Lestaurtinib' of Supplementary Table 1),run:Lestaurtinib_02496_R2,Plate:MR013; n = 1
BUB1 = conditions: read-out: apparent Kd; compound concentrations:100 nM and 1000 nM (sheet 'Lestaurtinib' of Supplementary Table 1),run:Lestaurtinib_02487_R1,Plate:MR012; n = 1
CSK = conditions: read-out: apparent Kd; compound concentrations:100 nM and 1000 nM (sheet 'Lestaurtinib' of Supplementary Table 1),run:Lestaurtinib_02487_R1,Plate:MR012; n = 1
CSNK2A1;CSNK2A3 = conditions: read-out: apparent Kd; compound concentrations:100 nM and 1000 nM (sheet 'Lestaurtinib' of Supplementary Table 1),run:Lestaurtinib_02422_R1,Plate:MR006; n = 1
CSNK2A2 = conditions: read-out: apparent Kd; compound concentrations:100 nM and 1000 nM (sheet 'Lestaurtinib' of Supplementary Table 1),run:Lestaurtinib_02487_R1,Plate:MR012; n = 1
DAPK3 = conditions: read-out: apparent Kd; compound concentrations:100 nM and 1000 nM (sheet 'Lestaurtinib' of Supplementary Table 1),run:Lestaurtinib_02443_R1,Plate:MR009; n = 1
DJA1 = test system: T1, DJA1; conditions: read-out: apparent Kd; compound concentrations:100 nM and 1000 nM (sheet 'Lestaurtinib' of Supplementary Table 1),run:Lestaurtinib_02482_R2,Plate:MR011; n = 1
T1 construct: gene DNAJA1

EPHA1 = conditions: read-out: apparent Kd; compound concentrations:100 nM and 1000 nM (sheet 'Lestaurtinib' of Supplementary Table 1),run:Lestaurtinib_02487_R1,Plate:MR012; n = 1
EPHA2 = conditions: read-out: apparent Kd; compound concentrations:100 nM and 1000 nM (sheet 'Lestaurtinib' of Supplementary Table 1),run:Lestaurtinib_02487_R1,Plate:MR012; n = 1
EPHA4 = conditions: read-out: apparent Kd; compound concentrations:100 nM and 1000 nM (sheet 'Lestaurtinib' of Supplementary Table 1),run:Lestaurtinib_02487_R1,Plate:MR012; n = 1
EPHB1 = conditions: read-out: apparent Kd; compound concentrations:100 nM and 1000 nM (sheet 'Lestaurtinib' of Supplementary Table 1),run:Lestaurtinib_02487_R1,Plate:MR012; n = 1
EPHB3 = conditions: read-out: apparent Kd; compound concentrations:100 nM and 1000 nM (sheet 'Lestaurtinib' of Supplementary Table 1),run:Lestaurtinib_02487_R1,Plate:MR012; n = 1
EPHB4 = conditions: read-out: apparent Kd; compound concentrations:100 nM and 1000 nM (sheet 'Lestaurtinib' of Supplementary Table 1),run:Lestaurtinib_02487_R1,Plate:MR012; n = 1
FGFR1 = conditions: read-out: apparent Kd; compound concentrations:100 nM and 1000 nM (sheet 'Lestaurtinib' of Supplementary Table 1),run:Lestaurtinib_02487_R1,Plate:MR012; n = 1
GRK6 = conditions: read-out: apparent Kd; compound concentrations:100 nM and 1000 nM (sheet 'Lestaurtinib' of Supplementary Table 1),run:Lestaurtinib_02339_R2,Plate:MR001; n = 1
GSK3A = conditions: read-out: apparent Kd; compound concentrations:100 nM and 1000 nM (sheet 'Lestaurtinib' of Supplementary Table 1),run:Lestaurtinib_02487_R1,Plate:MR012; n = 1
GSK3B = conditions: read-out: apparent Kd; compound concentrations:100 nM and 1000 nM (sheet 'Lestaurtinib' of Supplementary Table 1),run:Lestaurtinib_02487_R1,Plate:MR012; n = 1
HCK = conditions: read-out: apparent Kd; compound concentrations:100 nM and 1000 nM (sheet 'Lestaurtinib' of Supplementary Table 1),run:Lestaurtinib_02422_R1,Plate:MR006; n = 1

Substance: Lestaurtinib
- potency estimated from few doses (ADCK5): 2240 nM
- potency estimated from few doses (BCR): 314 nM
- potency estimated from few doses (BMPR1B): 737 nM
- potency estimated from few doses (BUB1): 854 nM
- potency estimated from few doses (CSK): 526 nM
- potency estimated from few doses (CSNK2A1;CSNK2A3): 1810 nM
- potency estimated from few doses (CSNK2A2): 415 nM
- potency estimated from few doses (DAPK3): 1580 nM
- potency estimated from few doses (DJA1): 1330 nM
- potency estimated from few doses (EPHA1): 297 nM
- potency estimated from few doses (EPHA2): 428 nM
- potency estimated from few doses (EPHA4): 268 nM
- potency estimated from few doses (EPHB1): 403 nM
- potency estimated from few doses (EPHB3): 780 nM
- potency estimated from few doses (EPHB4): 207 nM
- potency estimated from few doses (FGFR1): 1150 nM
- potency estimated from few doses (GRK6): 2090 nM
- potency estimated from few doses (GSK3A): 175 nM
- potency estimated from few doses (GSK3B): 295 nM
- potency estimated from few doses (HCK): 1300 nM
